Only some compounds are listed: those with a hit (about 6.6% of all), similar ones and a draw of the others.
Autofluor counter: compound fluorescence in toxin protease inhibitor counterscreen | 3.1% of 360,000 active | AID 624483 | fluorescence intensity (test concentration not listed) | compound autofluorescence counterscreen, microsphere flow cytometry; stronger effect = higher value; in the data active means fluorescence intensity above about 16000; inconclusive means no clear call, values can overlap the other calls
BoNT-A LC inh2: BoNT/A light chain protease inhibitors, primary screen, biochemical, flow cytometry, MLPCN library. Botulinum neurotoxin type A light chain protease (Clostridium botulinum A str. ATCC 3502). multiplex microsphere protease substrate cleavage. inhibition, % at 10 µM. 0.17% of 360,000 active. AID 588499, 2011
GDH-TPI counter-1: GDH-TPI coupling enzyme inhibitors, primary screen, artefact control for M. tuberculosis FBA inhibitor project, biochemical, absorbance, full deck. inhibition, % at 4.8 µM. 1.2% of 360,000 active. GDH-TPI coupled enzyme counterscreen, NADH absorbance; in the data active means inhibition above about 30%
BoNT-F LC inh: BoNT/F light chain protease inhibitors, primary screen, biochemical, flow cytometry, MLPCN library. Multiplex microsphere protease cleavage assay. Botulinum neurotoxin type F light chain protease (Clostridium botulinum). inhibition, % at 10 µM. AID 588497, 2011. 0.22% of 360,000 active; in the data active means inhibition above about 35%, passing the limit was not always enough; inconclusive means no clear call, values can overlap the other calls
Mtb FBA inh: Mtb FBA enzyme inhibitors, primary screen, biochemical, fluorescence, strain H37Rv. AID 588726, 2011. 2.3% of 360,000 active. purified M. tuberculosis FBA, fluorescence read-out. inhibition, % at 1 µM; in the data active means inhibition above about 27%
Anthrax LF prot: Bacillus anthracis LF protease inhibitors, primary screen, biochemical, multiplex microsphere, MLPCN library; Lethal factor (Bacillus anthracis), P15917; multiplex microsphere protease cleavage assay; inhibition, % at 10 µM; 0.12% of 360,000 active; AID 588501, 2011
Mtb FBA inh conf: M. tuberculosis aldolase blockers, biochemical, fluorescence, strain H37Rv, confirmation | AID 651616, 2012 | inhibition, % at 1 µM | 78% of 5,600 active | shares compounds with Mtb FBA inh | purified M. tuberculosis FBA, fluorescence read-out; in the data active means inhibition above about 27%
GDH-TPI counter-2: GDH-TPI coupling enzyme inhibitors, artefact control for M. tuberculosis FBA inhibitor project, biochemical, fluorescence, high throughput. shares compounds with Mtb FBA inh. GDH-TPI coupled enzyme counterscreen. inhibition, % at 1 µM. 81% of 5,600 active. AID 652141, 2013; in the data active means inhibition above about 10%
GDH-TPI DR: GDH-TPI coupling enzyme inhibitors, dose response, artefact control for M. tuberculosis FBA inhibitor project, biochemical, fluorescence, IC50; IC50, µM; shares compounds with Mtb FBA inh; GDH-TPI coupled enzyme assay, artifact counterscreen; 79% of 170 active; call rule not given here
Hits are given with their value; n = inactive; u = inconclusive; x = no result given; + = active, no number. Unless noted, no stated cut-off is given here; in the data, active means inhibition above about 30%; inconclusive means no clear call, values can overlap the other calls; inactive means below that.

SMILES	Autofluor counter	BoNT-A LC inh2	GDH-TPI counter-1	BoNT-F LC inh	Mtb FBA inh	Anthrax LF prot	Mtb FBA inh conf	GDH-TPI counter-2	others
CC1CN(Cc2c(O)ccc3c(=O)c(-c4ccccc4Cl)coc23)CC(C)O1 (centres undefined)	n	n	n	n	57	n	105	87
CCCCNc1c(-c2ccc(OC)c(SC(C)CC)c2)nc2cnccn12 (centres undefined)	n	n	n	n	n	n	x	x
CN1C(=O)c2ccc(NC(=O)c3cccc(N4C(=O)CCC4=O)c3)cc2C1=O	n	n	n	n	28.4	n	81.5	92.5
COC(=O)c1ccccc1NC(=O)/C=C/C(=O)O	n	n	n	n	n	n	x	x
Cc1nnsc1-c1nc2ccccc2[nH]1	n	n	n	n	81.3	n	n	n
CCC(=O)Nc1ccc2c(c1)C(=O)N(C)C2=O	n	n	n	n	27.0	n	n	n
O=C(NCc1ccc(F)cc1)c1ccc(CS(=O)(=O)Cc2ccccc2F)o1	n	n	n	n	55	n	95	83
CC(C)C(NC(=O)OCc1ccccc1)C(=O)NC1CCCCC1 (centres undefined)	n	n	n	n	n	n	x	x
CCCCNc1c(-c2ccc(OC)c(SC(C)CC)c2)nc2cc(C)ccn12 (centres undefined)	n	n	n	n	31	n	93	91
O=c1[nH]c2cc3c(cc2cc1CN(CC1CCCO1)S(=O)(=O)c1ccccc1)OCCO3 (centres undefined)	n	n	n	n	28.4	n	n	n
N#Cc1nc(-c2ccco2)oc1N1CCN(C(c2ccccc2)c2ccccc2)CC1	n	n	n	n	n	n	x	x
CC(C)CCn1c(SCC#N)nc2c(sc3ccccc32)c1=O	n	n	n	n	n	n	x	x
COc1ccccc1S(=O)(=O)N(C)C[C@@H]1OCc2cnnn2CCCC(=O)N([C@H](C)CO)C[C@H]1C	n	n	n	n	n	n	x	x
COc1ccc(-c2ccc(C(=O)NCc3ccco3)c3occc23)c(C)c1	n	n	n	n	28	n	56	50
COc1cccc2sc3cc(NCc4ccc5c(c4)OCO5)ccc3c(=O)c12	n	n	39.4	n	53.4	n	n	19.1
O=C(c1ccc(OC2CCN(Cc3ccccn3)CC2)cc1)N1CCCCO1	n	n	n	n	n	n	x	x
CN1C=CC=C/C1=C1\SC(=S)N(CC(=O)O)C1=O	n	n	n	n	n	n	x	x
CCOC(=O)c1[nH]c2ccc(OC)cc2c1NC(=O)OC	n	n	n	n	38	n	+	146
COCCn1c(-c2ccc3ccccc3c2)nc2c1c(=O)[nH]c(=O)n2CC(C)C	n	n	n	n	73	n	98	83
CC(C)(C)c1ccc(OCC(=O)N/N=C/c2ccc(N3CCOCC3)cc2)cc1	n	n	n	n	27	n	62	43
COc1ccc(CCNC(=O)CCCn2c(=S)[nH]c3ccsc3c2=O)cc1OC	n	n	n	n	n	n	x	x
Oc1ccc(-c2nc3ccc4ccccc4c3c3c2CCC3)cc1O	n	n	n	n	n	n	x	x
COCCN(C(=O)CSc1nnc(C)n1-c1ccccc1)c1c(N)n(Cc2ccccc2)c(=O)[nH]c1=O	n	n	n	n	n	n	x	x
CC(Sc1nnc(-c2ccco2)o1)C(=O)Nc1ccc(OC(F)F)cc1 (centres undefined)	n	n	n	n	n	n	x	x
Cc1cccc(NC(=O)Cn2c(O)c(N=NC(N)=S)c3ccccc32)c1	n	n	n	n	35	n	187	146
SMILES	Autofluor counter	BoNT-A LC inh2	GDH-TPI counter-1	BoNT-F LC inh	Mtb FBA inh	Anthrax LF prot	Mtb FBA inh conf	GDH-TPI counter-2	others
Cc1ccc2nc(C(C)(C)C)c(Cc3cccc(F)c3)n2c1	n	n	x	n	36	n	200	172
COCCNc1nc(Nc2ccc(Cl)cc2F)c2sccc2n1	n	n	n	n	n	n	x	x
CCOc1ccccc1C(=O)Oc1ccc2ccc(=O)oc2c1	n	n	n	n	66	n	83	81
O=C(CSc1ncn[nH]1)N1CCCCC1	n	n	n	n	n	n	x	x
Nc1c(S(=O)(=O)c2cccs2)c2nc3ccccc3nc2n1Cc1ccccc1	16336	n	n	n	54	n	n	n
CCC(=O)Nc1ccc2c(c1)nc1n2CCN(C2CCCCC2)C1	n	n	n	n	61.9	n	92.3	90.8
Nc1nnc(-c2ccc(Cl)cc2)o1	n	n	n	n	n	n	x	x
COc1ccc2nc(SCC(=O)O)nc(C)c2c1	n	n	n	n	38.9	n	101.5	90.0
O=C(NCCCN1CCOCC1)c1cc2c(=O)[nH]c3ccccc3c2s1	n	n	n	n	88	n	36	24
Cc1ccc(CNC(=O)CN(C(=O)C2(C)CC(=O)N=C3C=CC=CN32)c2cccc(C)c2C)cc1 (centres undefined)	n	n	n	n	111	n	93	86
Cc1cc(S(=O)(=O)NCC(=O)O)ccc1F	n	n	n	n	n	n	x	x
COc1cc(C(=O)Nc2nc(OC)c(-c3ccccc3)c(OC)n2)cc(OC)c1OC	n	n	n	n	n	n	x	x
CCSc1nnc(C(N)Cc2ccccc2)o1 (centres undefined)	n	n	n	n	n	n	x	x
CCn1c(-c2ccc(N)cc2)nc2ccccc21	n	n	n	n	83	n	102	78
COc1ccc(C2Nc3ccccc3C(=O)N2NC(C)=O)c(OC)c1 (centres undefined)	n	n	n	n	40.8	n	72.2	49.9
Cc1ccccc1N(C(=O)c1snc(C(N)=O)c1N)C(C(=O)NC1CCCC1)c1ccco1 (centres undefined)	n	n	n	n	37.0	n	134.0	98.4
COC(=O)C1=C(C)NC(=O)NC1c1ccccc1Cl (centres undefined)	n	n	n	n	n	n	x	x

Source: PubChem BioAssay (several laboratories)
